# Screen size: about 48,000 compounds; about 13,000 (27%) showed an effect of 50% or more. The list shows a part of the results.
# System: Wolbachia pipientis
# Assay: Anti-Wolbachia Cell-Based Screen
# Format: functional
# Set-up: scale not given: in the data most compounds retested in dose-response had high values
# Conditions: 5 µM
row,Structure (SMILES),Percent Effect
1,Cc1ccc(NC2CCN(C(=O)c3cscn3)CC2)nn1,107.8%
2,CCC1(CO)CCN(C(=O)c2cc(COc3ccccc3F)[nH]n2)CC1,118.9%
3,Nc1nccc(C2CCN(c3cnccn3)C2)n1 (centres undefined),100.6%
4,O=C(O)C(F)(F)F.O=C(c1ccsc1)N1C[C@@H]2CCN(c3cccnc3)C[C@@H]2C1,-7.879%
5,N#Cc1ccc(F)c(CN2CCCC2Cn2cccn2)c1 (centres undefined),-3.171%
6,CC(C)CCN(C)C(=O)c1nc(S(C)(=O)=O)n2ccccc12,1.111%
7,CC(=O)N1CCCC1c1nnn2cc(Nc3ccccc3)ccc12.O=C(O)C(F)(F)F (centres undefined),-10.64%
8,CC(C)Cc1ccc(S(=O)(=O)NCCCN2CCNC(=O)C2)cc1,7.437%
9,CS(=O)(=O)Cc1ccc(Cl)c(NCc2noc(C3CC3)n2)c1,-7.665%
10,COc1cnc(CN2CC(=O)N(c3ccc(C)cc3)CC2C)cc1O (centres undefined),8.35%
11,CCc1ncc(C(=O)N(CCOC)Cc2nccs2)cn1,-17.92%
12,COc1cccc(-c2cc(CN)ccc2F)c1F,-9.579%
13,Cn1cc(CNc2cnn(CCO)c2)c(-c2ccncc2)n1,-19.35%
14,Cc1cnc(CN2CCOC(CN(C)c3cccnn3)C2)cn1 (centres undefined),10.01%
15,CN(C)[C@H]1C[C@@H](Cc2cc(CO)on2)C1(C)C,2.334%
16,CC(C)(C)c1cc(C(=O)N2CCC(c3cnccn3)CC2)[nH]n1,96.1%
17,CC(Cc1cccc(F)c1)C(=O)NS(=O)(=O)c1ccc2c(c1)OCCO2 (centres undefined),-30.67%
18,CCn1nc(C)c2ccn(CC(=O)NCCN3CCCCC3)c(=O)c21,109.9%
19,CC(=O)c1cnc(NCCN2CCCC(c3ccccc3)C2)nc1C (centres undefined),111.1%
20,CC(C)NC(=O)NCc1cc(-c2ccco2)n(CC(F)(F)F)n1,112.4%
21,CCS(=O)(=O)CC(=O)N1CCCC1c1noc(C2CC2)n1 (centres undefined),-5.674%
22,CN1CCc2nc3cc(C(=O)NCc4cccs4)ccc3c(=O)n2CC1,76.54%
23,CC(C)C(C(=O)N1CCN(Cc2ccncc2)CC1)n1cncn1 (centres undefined),-9.917%
24,CO[C@H]1CN(C(=O)c2ccc3oc(C)cc3c2)CC[C@@]12CCCO2,0.1168%

row,Structure (SMILES),Percent Effect
1,O=C(O)c1cc(-c2cccs2)nc2c(Cl)cnn12,80.97%
2,Nc1nc2c(c(N3CCCC(CN4CCCC4=O)C3)n1)CCNCC2 (centres undefined),-1.007%
3,COc1nc(N2CCN(C(C)=O)CC2)ncc1Br,-6.459%
4,CCN(CC)[C@H]1C[C@@H](Cc2cc(CO)on2)C1(C)C,-1.281%
5,CC(C)CC(=O)N1CCCn2cnc(CNS(C)(=O)=O)c2C1,117%
6,Cc1nnc2n1CCN(C(=O)c1cnc3c(cnn3C(C)C)c1)C2,-12.78%
7,c1ccc(-c2nnc([C@H]3CCN(C4CCOCC4)C3)o2)cc1,-19.45%
8,CC(C)Cn1cc(NC(=O)c2cccc(N(C)C)c2)cn1,-6.196%
9,COCc1cn(CC2CCN(Cc3cc(C)[nH]n3)CC2)nn1,114.7%
10,Cc1cc(NC(=O)N(C)C2CCN(c3ccccc3F)C2=O)n(C)n1 (centres undefined),-7.553%
11,COCCN1CCN(Cc2c(C)noc2C)Cc2cccnc21.O=C(O)C(F)(F)F.O=C(O)C(F)(F)F,-0.8432%
12,O=C1[C@@H]2CCN(Cc3ccc(F)cc3)C[C@@H]2OCCN1c1cccnc1,-21%
13,CC(C)CC(C(=O)N(C)Cc1ncnn1C)N1CCCCC1=O (centres undefined),7.289%
14,COc1cc(CN(C)C(=O)NCc2ccccn2)ccc1SC,-14.77%
15,CCN(CC)Cc1cn2c(n1)CN(C(=O)Cc1ccsc1)CC2.O=C(O)C(F)(F)F,83.51%
16,O=C(NCc1nc[nH]n1)c1cc(COc2ccccc2F)[nH]n1,-17.12%
17,CCC(=O)N1CCN(C(=O)c2ccc(OC)o2)[C@H]2CS(=O)(=O)C[C@H]21,0.8171%
18,Cc1cc(-c2nc(C3(NC(=O)OC(C)(C)C)CCC3)no2)on1,26.17%
19,COc1cc(CNC2CCCc3c2cnn3C)cc(OC)c1.Cl (centres undefined),0.06204%
20,CSC(C)(C)CNC(=O)NCC[S+]([O-])c1ccccc1 (centres undefined),5.192%
21,CN1C(=O)[C@H]2CC[C@@H]1CN(Cc1cccc(OCc3ccccn3)c1)C2,-0.7428%
22,CCn1c(CN2CCCN(C(=O)OC)CC2)nc2c(F)cccc21,-3.965%
23,NCc1ccnc(Oc2ccccc2)c1,91.83%
24,O=C1COC[C@H]([C@H](O)c2ccc(NC(=O)c3ccco3)cc2)N1,-8.877%

row,Structure (SMILES),Percent Effect
1,CC(C)N(C)C(=O)c1ccc(Cl)c(NC(=O)CCN2C(=O)CCC2=O)c1,-4.274%
2,CCC(CC)N(C)S(=O)(=O)c1ccc(CCNC(C)=O)s1,-16.74%
3,Cc1cc(NC(=O)NCC(C)O)n(C)n1 (centres undefined),-6.671%
4,COCCN1C(=O)CC[C@]12CC[C@@H](NCc1ccc(OC)cc1)CC2,-14.96%
5,O=C(c1cc(C2CC2)[nH]n1)N1CCN(Cc2ccc(Cl)cc2)CC1,91.65%
6,COc1cccc(-c2n[nH]c3c2CN(C(=O)c2oc(C)cc2C)CC3)c1,3.438%
7,COC(C)(C)C(=O)N1Cc2cnc(C(C)(C)C)nc2C1,5.24%
8,Cl.OC[C@H]1CC[C@]2(CC1)CN(Cc1ccccn1)Cc1ccccc1O2,-8.81%
9,I.c1ccc(OCCNC2=NCCCN2)cc1,111%
10,Cc1cnn(CC2CCCCN2Cc2cc(C)on2)c1 (centres undefined),27.16%
11,O=C(NC1CCC1)C1CCC2(CN(C(=O)c3ccno3)C2)O1 (centres undefined),2.059%
12,COCCN1C[C@H]2CCN(C(=O)Nc3ccccc3C)CC[C@H]2S1(=O)=O,-14.97%
13,CCOc1no[n+]([O-])c1-c1ccccc1,142.4%
14,CC(=O)NC1CCCN(Cc2ccc(OCc3ccccn3)cc2)C1 (centres undefined),-5.429%
15,CC(C)Oc1ccc(C(=O)N2CC[C@H](O)[C@@H](n3ccnc3)CC2)cc1,122.3%
16,O=C1NCCN2CCN(C(=O)NCCc3ccccc3)CC12 (centres undefined),-9.412%
17,Cc1cc(C)n(CC2CCCN2Cc2cscn2)n1 (centres undefined),-19.73%
18,Cc1ccc(O)c(C(=O)NCCCS(=O)(=O)Cc2ccccc2)c1,-4.048%
19,O=C(NCC1CCCCC1)N1C[C@H]2C[C@H](C(=O)N3CCCC3)[C@@H](C1)O2,-1.453%
20,O=C1CC2(CCCCN2C(=O)c2ccoc2)CN1Cc1ccccc1 (centres undefined),-18.39%
21,O=C1CC2(CCSC2)C(=O)N1CCCc1ccccc1 (centres undefined),-8.478%
22,O=C1CO[C@H]2CN(C3CCOCC3)C[C@H]2N1Cc1ccc(F)cc1,15.12%
23,CN(Cc1ccc(C(N)=O)cc1)c1ccc(C(F)(F)F)cn1,16.53%
24,Cc1cc2nc(CO[C@H]3CN(C4CCCCC4)C[C@H]3F)[nH]c2cc1C,9.281%

row,Structure (SMILES),Percent Effect
1,CCn1c(C)cc(C(=O)NCc2cccc(S(=O)(=O)NC)c2)c1C,-0.4884%
2,COc1ccc(CN2C[C@@H](O)[C@](O)(CNC(=O)c3ccccn3)C2)cc1,112%
3,CC(Cn1cccn1)NC(=O)NCc1cccs1 (centres undefined),-5.342%
4,CCNc1ncc(C(=O)N[C@H](C(N)=O)c2ccccc2)cn1,7.272%
5,COc1c(CNC(c2ccc(F)cc2)C(C)(C)C)c(C)nn1C (centres undefined),23.53%
6,O=C(NCCNC(=O)c1ccc(Br)cc1)c1ccc(O)cc1,3.17%
7,CCc1nn(C)c(CC)c1CNC(=O)Nc1cccc([S+](C)[O-])c1 (centres undefined),3.217%
8,Cc1noc(CCNS(=O)(=O)N2CCCC2c2ccco2)n1 (centres undefined),-8.363%
9,O=C(CCc1ccc(Br)cc1)NCc1nnc[nH]1,-10.7%
10,NC(=O)c1nc(COc2ccc3c(c2)OCO3)no1,26.77%
11,Cn1cccc1C(=O)N1CCC2(CCCN(CC3CCC3)C2=O)C1 (centres undefined),0%
12,CO[C@H]1CCN(S(=O)(=O)c2cn(C)cn2)[C@H]1Cc1cnn(C)c1.O=C(O)C(F)(F)F,-3.902%
13,Cc1cnc(N2CCC3(CCN(CC4CCCC4)C3=O)CC2)nc1.O=C(O)C(F)(F)F,94.42%
14,Cc1cccc(N(CCC(N)=O)CC(=O)Nc2cc(Cl)ccc2Cl)c1,-1.848%
15,CCC(=O)N1CCCC(c2cc(Nc3ncccn3)nc(C)n2)C1 (centres undefined),-9.589%
16,CCCS(=O)(=O)N1CCN(c2cc(-n3nc(C)cc3C)nc(C)n2)CC1,56.72%
17,c1ccc(-n2ccc(CN3CCCC3Cn3cncn3)n2)cc1 (centres undefined),128.5%
18,COc1cc(C(=O)O)ccc1OCC(=O)NCCc1ccccc1,92.84%
19,O=S(=O)(c1ccc(F)cc1)N1CCCC1c1cc[nH]n1 (centres undefined),93.9%
20,CC(C)OCCCNC(=O)CS(=O)(=O)Cc1cccc(Cl)c1,109.4%
21,CCc1noc(CNc2cc3c(cc2Cl)OCCO3)n1,29.93%
22,CCC(O)(CNCc1ccncc1)c1ccc(Br)cc1 (centres undefined),15.97%
